# Source: ChEMBL document CHEMBL4513149, “CO-ADD screening of MMV (CH) - MMV compounds” (2021)
# Potency and affinity values are given separately.
# How the values were obtained:
# [1] = system: Staphylococcus aureus; settings: Concentration 20 uM; ASSAY_TEST Inhibition of Bacterial Growth; detection method Absorption (OD600); MEDIA CAMHB; plate type 384well; NBS; CORNING #3640; time 18 hr
# [2] = system: Escherichia coli; settings: Concentration 20 uM; ASSAY_TEST Inhibition of Bacterial Growth; detection method Absorption (OD600); MEDIA CAMHB; plate type 384well; NBS; CORNING #3640; time 18 hr
SMILES,Inhibition [1],Inhibition [2]
NS(=O)(=O)c1cccc(-c2ccc3ncc(N4CCOCC4)nc3c2)c1,16.94%,14.17%
Cc1ccc(C(=O)Nc2ccc(S(=O)(=O)O)c3cc(S(=O)(=O)O)cc(S(=O)(=O)O)c23)cc1NC(=O)c1cccc(NC(=O)Nc2cccc(C(=O)Nc3cc(C(=O)Nc4ccc(S(=O)(=O)O)c5cc(S(=O)(=O)O)cc(S(=O)(=O)O)c45)ccc3C)c2)c1 [SURAMIN],23.13%,7.96%
O=C(c1ccc(F)cc1)N(CCNc1ccccc1)c1ccccc1,14.62%,8.4%
O=C(Nc1ccccc1-c1nc2c(C(=O)O)cccc2o1)c1ccccc1,12.25%,-2.2%
Cc1cc(C(=O)Nc2ccc(-c3ccccc3)cc2)no1,16.2%,12.13%
COc1cccn2c(C(=O)N3CCCCC3)c(C(F)(F)F)nc12,18.98%,-2.18%
O=C(c1[nH]nc2c1CCCC2)N1CCN(Cc2ccc3c(c2)OCO3)CC1,14.51%,7.99%
O=C(Nc1ccnc(-c2cccnc2)n1)c1cc(C(F)(F)F)cc(C(F)(F)F)c1,15.63%,6.19%
Cc1cccc(NC(=O)c2cc(S(=O)(=O)N(C)c3ccc(F)cc3)ccc2Cl)n1,12.32%,7.88%
Cc1ccc(S(=O)(=O)Nc2ccc(CN3CCN(C(=O)c4cccc(C#N)c4)CC3)cc2)cc1,8.99%,3.52%
COc1cc(C2=NCCN2)ccc1-c1cn(-c2cccc(C3=NCCN3)c2)nn1,19.96%,14.41%
